Compound activity from PubChem.
This is a sample that favours compounds with a hit; in the whole collection about 10% have one here.
hNpr1 antagonist – Natriuretic polypeptide receptor (hNpr1) antagonism - Primary qHTS; Atrial natriuretic peptide receptor 1 (Homo sapiens), P16066; HEK293 hNpr1 GloSensor cGMP, ANP-stimulated luminescence; Potency, µM (titrated, usually from 46.3 µM), for inactives: top-dose activity change, negative = inhibition, actives largely listed as inhibitors; 76,000 tested, 1.6% active; AID 1347048, 2019; calls by dose curve; note: nearly all actives have a fitted effect of over 60% in size
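HEK293 cells stably expressing human Npr1 and cGMP GloSensor pGS-40F, loaded 2 h with 2% GloSensor reagent, given compound 30 min at room temperature. Luminescence read before and 20 min after 0.1 nM hNppA.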
3T3 cytotox – Cytotoxic Profiling in NIH 3T3 Cell Line of Diverse Libraries Using Quantitative High-Throughput Screening; NIH 3T3 viability, CellTiter-Glo ATP luminescence, 48-72 h; Potency, µM (doses to about 96.7 µM), for inactives: at the highest dose activity change, negative = cytotoxicity, most hits filed as inhibitors; 94,000 tested, 4.3% active; AID 1345082, 2018; note: nearly all actives have a fitted effect of over 55% in size
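Viability of NIH 3T3 cells after 48 or 72 hr compound treatment at 37 °C was assessed by CellTiter-Glo, with luminescence imaged following a 10 min room-temperature step.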
Luciferase inh – Firefly luciferase inhibition profiling of diverse chemical library using quantitative high-throughput screening. Luciferin 4-monooxygenase (Photinus pyralis), P08659. purified P. pyralis luciferase, luminescence, biochemical. Potency, µM (titrated, usually from 115 µM), usual class: inhibitors. 76,000 tested, 2.5% active. AID 1347043, 2019; note: nearly all actives have a fitted effect of over 65% in size
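Inhibitors were tested against purified firefly luciferase in a biochemical, low-substrate format (both substrates at 10uM) and luminescence measured with a CCD imager.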
GPT2 inhibitor – Primary qHTS assay for inhibitors of Glutamate pyruvate transaminase 2 (GPT2); Alanine aminotransferase 2 (Homo sapiens), Q8TD30; Recombinant GPT2, coupled pyruvate oxidase/HRP Amplex Red fluorescence; Potency, µM (titrated, usually from 57.7 µM), without a hit: top-dose activity change, negative = inhibition, hits mostly inhibitors; 100,000 tested, 0.25% active; AID 1671188, 2021; note: nearly all actives have a fitted effect of over 60% in size
Target sequence (Q8TD30 whole entry, looked up): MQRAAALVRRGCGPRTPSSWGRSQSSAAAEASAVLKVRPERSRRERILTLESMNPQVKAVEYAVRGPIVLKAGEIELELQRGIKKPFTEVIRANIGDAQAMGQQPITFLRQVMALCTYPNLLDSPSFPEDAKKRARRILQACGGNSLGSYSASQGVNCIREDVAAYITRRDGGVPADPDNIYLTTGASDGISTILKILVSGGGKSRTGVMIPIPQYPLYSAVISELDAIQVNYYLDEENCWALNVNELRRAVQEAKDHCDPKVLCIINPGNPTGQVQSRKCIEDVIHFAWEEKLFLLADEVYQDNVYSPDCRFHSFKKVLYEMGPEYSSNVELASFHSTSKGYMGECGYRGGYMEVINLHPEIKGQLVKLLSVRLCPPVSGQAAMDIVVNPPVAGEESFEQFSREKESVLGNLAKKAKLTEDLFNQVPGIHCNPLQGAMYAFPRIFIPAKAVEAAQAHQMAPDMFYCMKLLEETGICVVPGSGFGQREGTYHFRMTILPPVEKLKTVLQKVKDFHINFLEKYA
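GPT2 10ng/uL, a-KG 250uM, L-Ala 2mM, HEPES pH7.5 + 0.0001% Tween; 30 min RT. Then Amplex mix (PO/HRP/ThPP), 30 min RT dark, fluorescence. AOA 50uM used as positive control.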
HEK cytotox – Cytotoxic Profiling in HEK 293 Cell Line of Diverse Libraries Using Quantitative High-Throughput Screening; AID 1345083, 2018; HEK 293 viability, ATP luminescence (CellTiter-Glo), 48-72 h; 94,000 tested, 6.6% active; Potency, µM (highest dose often 115 µM), for the others: top-dose activity change, negative = cytotoxicity, most hits filed as inhibitors; note: nearly all actives have a fitted effect of over 60% in size
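Read-out: CellTiter-Glo ATP luminescence. Cells: HEK 293, 250 cells/well. Exposure: 48 or 72 hr, 37 degree Celsius.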
Starred values were filed as active, the others as inactive; i = inactive; ? = inconclusive; · = no result shown; [ ] = dose if it differs, or a comment. Unless noted, calls come from the whole dose curve; as a rule, active = well fitted curve in the direction sought with a large enough effect; inconclusive = small, poorly fitted or top-dose-only effect, or another doubt; inactive = no such curve, though single readings can be large; an effect the other way counts as inactive or inconclusive. % is set by controls: 0 for no effect and ±100 for the full control effect; potency is the fitted concentration of half-maximal effect.

SMILES	hNpr1 antagonist	3T3 cytotox	Luciferase inh	GPT2 inhibitor	HEK cytotox
COc1ccc(N2CC(c3noc(-c4ccc(F)cc4)n3)CC2=O)cc1OC (stereo unspecified)	-11%	-17%	i	-4%	?
CC1CCC2(CC1)NC(=O)N(CC(=O)Nc1ccc(Cl)cc1)C2=O (stereo unspecified)	1%	11µM*	i	i	?
Cc1cccc(-c2noc([C@@H]3C[C@@H](O)CN3C3CCOCC3)n2)c1	-6%[70.6 µM]	-29%[174 µM]	25µM*	i	?
CC1(C(=O)NCc2cccc(F)c2)COCc2cnc(Nc3ccccc3)nc21 (stereo unspecified)	-25%[70.6 µM]	?	i	1%[88.5 µM]	89µM*
CC(=O)c1ccc(NC(=O)Cn2c(-c3cnccn3)nc(C)c(C)c2=O)cc1	-2%	-16%	i	4%	2%
CCCCn1c(=O)c(C(=O)NCCc2ccccc2)nc2cccnc21	·	?	·	i	45µM*
CN(C)CCNC(=O)c1nc2nc(-c3ccccc3)c(Cl)cc2n1C	-1%[70.6 µM]	?	i	1%[88.5 µM]	-24%[172 µM]
Cc1c(CC(=O)NC(C)C)c2c(n1Cc1ccccc1F)CCCC2=O	-7%	-4%	45µM*	i	?
Fc1ccccc1CN1CCOC[C@H]1c1ncc(-c2cccc(Cl)c2)[nH]1	-19%[70.6 µM]	79µM*	i	i	79µM*
Cc1ccc(C(=O)N2CCCC2c2nc(CCOCC3CC3)no2)cn1 (stereo unspecified)	3%	3%	i	i	i
Cc1ccc(C(=O)N2CCn3c(nnc3[C@@H]3C[C@@H](O)CN3C(C)C)C2)cn1	1%	0%	i	-1%	-11%
CC1(CCCCN2CCOCC2)COc2ccc(C(=O)Nc3ccc(Cl)cc3)cc2N1 (stereo unspecified)	-12%	?	?	-6%	50µM*
C=CCN1CCc2ccccc2N(CC(O)COc2ccc(OC)cc2)CCC1=O (stereo unspecified)	·	?	·	5%[27.3 µM]	-21%[57.5 µM]
CC(=O)Nc1ccc(C(=O)N2CCCN(c3cc(-c4ccc(Cl)cc4)[nH]n3)CC2)cc1	-29%	-24%	i	-22%	?
CC1Oc2ccc(NC(=O)c3c(F)cccc3F)cc2CN(Cc2ccc(Cl)cc2)C1=O (stereo unspecified)	-27%	?	i	i	16µM*
Fc1ccc(-c2cnc3n2C[C@H](CN(Cc2ccccc2)Cc2ccccc2)OC3)cc1	-20%[70.6 µM]	28µM*	i	1%[88.5 µM]	35µM*
Cc1ccc(NC(=O)N2CC(N(C)Cc3cccnc3)C2)cc1C	5%	1%	i	-13%	4%
O=C(Cn1cccc1-c1nc(-c2ccc(F)cc2)no1)N1CCc2ccccc21	8%	-25%	i	0%	-9%
COCC(=O)N1CCC2(CC1)NCCc1c2[nH]c2ccccc12	2%	-16%	i	2%	2%
CC(C)C(=O)N1Cc2ccccc2CC2(CCCCN2Cc2ccccn2)C1 (stereo unspecified)	·	-19%	·	i	?
OCc1ccc(CN2CCC[C@H]2c2nc(-c3ccc(N4CCOCC4)nc3)no2)o1	3%[70.6 µM]	-28%[174 µM]	i	i	?
C[C@H]1CCCN1C(=O)c1nnc(CNCc2cccc(Cl)c2)n1-c1ccccc1	-6%[70.6 µM]	?	i	0%[88.5 µM]	?
CCOc1ccc(C(=O)N2CCCC(n3cc(-c4nc(C)no4)nn3)C2)cc1 (stereo unspecified)	?	-19%	i	i	-4%
CCCCCC(=O)N[C@H]1C[C@@H](Cc2cc(COc3ccccc3)on2)C1(C)C	?	40µM*	i	-46%[88.5 µM]	?
Cc1ccc(NC(=O)c2ccc3c(c2)N(C)C2CCCCCN2C3=O)cc1C (stereo unspecified)	?	?	?	2%	45µM*
SMILES	hNpr1 antagonist	3T3 cytotox	Luciferase inh	GPT2 inhibitor	HEK cytotox
CC(C)n1cnnc1CC1CCCNC1 (stereo unspecified)	1%	-4%	i	i	0%
CN(Cc1ccc(-c2ccccc2)cc1)C(=O)C1CC1	?	?	50µM*	i	?
CC1(C)[C@H](Cc2cc(COc3ccccc3)on2)C[C@@H]1NC1CCC1	3%[70.6 µM]	32µM*	i	1%[88.5 µM]	35µM*
Cc1ccc(C(=O)N2CCC3(CC2)N=C(c2ccc(C)cc2)NO3)cc1	-24%	-29%	35µM*	-2%	-17%
Cn1ncc2c(C(=O)NCC(=O)OC(C)(C)C)cc(-c3ccccc3C(F)(F)F)nc21	·	?	·	·	45µM*
O=C([C@@H]1C[C@@H](O)[C@H](O)[C@@H]2NC(=S)N(c3ccc(Cl)cc3)[C@@H]21)N1CCCCC1	4%[70.6 µM]	-14%[138 µM]	50µM*	-5%[88.5 µM]	-19%[172 µM]
COc1ccccc1-c1cccc(CN2CCCC(C(=O)NCc3ccc(F)cc3)C2)c1 (stereo unspecified)	·	32µM*	·	i	32µM*
Cc1cc(-c2nc3ccncc3[nH]2)c(C)o1	0%[70.6 µM]	?	45µM*	?	?
O=C(C1CCCC1)N1CCCC(c2nn(-c3ccccn3)c(=O)[nH]2)C1 (stereo unspecified)	·	-21%	·	-1%	-2%
COc1cccc(-c2cc(C(=O)NCC3CCCCC3)c3cnn(C)c3n2)c1	·	?	·	·	40µM*
O=C(Cc1c[nH]c2ncc(-c3ccncc3)cc12)N1CCOCC1	-3%[70.6 µM]	?	i	i	-24%[172 µM]
CCc1ccc(NC(=O)C2CCN(C(=O)c3ncn4c3COC(c3ccc(F)cc3)C4)CC2)cc1 (stereo unspecified)	2%	i	?	-6%	-2%
CCN1c2cc(C(=O)Nc3cccc(F)c3)ccc2C(=O)N2CCCCC21 (stereo unspecified)	0%	?	?	-1%	?
O=C(Cc1c[nH]c2ncc(-c3ccc(F)cc3)cc12)N1CCOCC1	?	?	56µM*	2%[88.5 µM]	?
COCCN1CC(CNc2nc(CCN)nc3sc(C)c(C)c23)CC1=O (stereo unspecified)	0%	i	i	-5%	-3%
COC(=O)CCNC(=O)C1c2ccccc2C(=O)N(c2ccccc2)C12CCCCC2 (stereo unspecified)	3%	5%	i	-9%	1%
C=CCN(C)C(=O)[C@@H](C)C1CC[C@@]2(C)Cc3sc(NC(=O)C4CC4)nc3[C@@H](C)[C@@H]2[C@H]1O (stereo partly specified)	4%	-6%	i	i	i
Cn1ncc2c(C(=O)NCCc3ccccn3)cc(-c3cccc(C(F)(F)F)c3)nc21	·	?	·	·	32µM*
CCN1c2cc(C(=O)Nc3ccc(N(C)C)cc3)ccc2C(=O)N2CCCCCC21 (stereo unspecified)	-8%	?	18µM*	?	40µM*
CC(=O)NC[C@@H]1C=C(C)[C@H](Cc2nc3ccc(C)cc3[nH]2)C[C@H]1C(C)C	?	71µM*	i	-13%[88.5 µM]	?
COCc1cc(C[C@@H]2C[C@H](NCC3CC3)C2(C)C)no1	4%[70.6 µM]	-1%[174 µM]	i	4%[88.5 µM]	0%[230 µM]
